From PubChem BioAssay (NCI)
About 83,000 compounds went through this panel and 20% of them were active in at least one assay; those are over-represented in the sample as a whole.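 Activity criterion: percent growth below 10, measured after cells in 96-well plates were exposed to a single compound concentration for 48 hours.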 Calls of active or inactive are those of the source.

Assays:
Experiment in all cases: NCI-60 one-dose screen, 48 h (100 = growth as untreated, 0 = no growth, -100 = all killed)
Settings in all cases: 10 µM unless noted
NCI-H23 lung = test system: NCI-H23 lung
NCI-H226 lung = test system: NCI-H226 lung
NCI-H322M lung = test system: NCI-H322M lung
NCI-H460 lung = test system: NCI-H460 lung
HOP-92 NSCLC = test system: HOP-92 NSCLC
NCI-H522 lung = test system: NCI-H522 lung
A549/ATCC NSCLC = test system: A549/ATCC NSCLC
786-0 renal = test system: 786-0 renal
COLO 205 colon = test system: COLO 205 colon
HOP-62 NSCLC = test system: HOP-62 NSCLC

Measured: growth

Nc1ccc(S(=O)(=O)Nc2cc(I)cc(I)c2)cc1
inactive: NCI-H23 lung 93.6% | NCI-H226 lung 113% | NCI-H322M lung 94.8% | NCI-H460 lung 109% | HOP-92 NSCLC 79.2% | NCI-H522 lung 90.1% | A549/ATCC NSCLC 112% | 786-0 renal 95.5% | COLO 205 colon 123%

Cc1ncc(CO)c(C(=O)O)c1O
inactive: NCI-H23 lung 98.6% | NCI-H226 lung 102% | NCI-H322M lung 80.9% | NCI-H460 lung 105% | HOP-92 NSCLC 106% | NCI-H522 lung 79.8% | A549/ATCC NSCLC 110% | 786-0 renal 97.5% | COLO 205 colon 112%

O=C(Nc1ccc(-n2ccc3c(NC(=O)c4ccccc4)nccc32)cc1)c1ccc(Cl)c(C(F)(F)F)c1
active: NCI-H460 lung -67% | NCI-H522 lung -0.6% | A549/ATCC NSCLC -29.9%
inactive: NCI-H23 lung 64% | NCI-H226 lung 69.9% | NCI-H322M lung 66.1% | HOP-92 NSCLC 46.5% | 786-0 renal 22.9% | COLO 205 colon 37.2%

CCN(CC)CCNc1ccc([N+](=O)[O-])c2sc3cc(Cl)ccc3c(=O)c12
inactive: NCI-H23 lung 63.5% | NCI-H226 lung 84.9% | NCI-H322M lung 53.9% | HOP-92 NSCLC 47.5% | NCI-H522 lung 49.4% | A549/ATCC NSCLC 52.9% | COLO 205 colon 60.1%
active: NCI-H460 lung -17.8% | 786-0 renal -80.3%

O=C(Nc1ccc(-n2cc(-c3ccncc3)c(-c3ccc(O)c(Cl)c3)n2)cc1)c1cc(Cl)cc(Cl)c1
inactive: NCI-H23 lung 59.2% | NCI-H226 lung 89.1% | NCI-H322M lung 50.1% | NCI-H460 lung 22.3% | HOP-92 NSCLC 42% | NCI-H522 lung 22% | A549/ATCC NSCLC 35.9% | COLO 205 colon 91.1%
active: 786-0 renal -42.1%

COc1cc(-c2nc3ccccc3s2)ccc1OCc1nc2n(n1)S(=O)(=O)c1ccccc1N2C
active: HOP-92 NSCLC 1.17%
inactive: NCI-H23 lung 92.7% | NCI-H226 lung 101% | NCI-H322M lung 68.9% | NCI-H460 lung 101% | NCI-H522 lung 60.7% | A549/ATCC NSCLC 91.1% | 786-0 renal 62.1% | COLO 205 colon 102%

CC(C)(C)OC(=O)NCc1cccc(N=C=S)c1
active: HOP-92 NSCLC -0.561%
inactive: NCI-H23 lung 55.3% | NCI-H226 lung 80.6% | NCI-H322M lung 65.7% | NCI-H460 lung 63.8% | NCI-H522 lung 12.8% | A549/ATCC NSCLC 69.2% | 786-0 renal 54.9% | COLO 205 colon 38.5%

CCc1c(C)c2cc(-n3c(-c4ccc(OC)cc4)csc3=N)c(O)c(C)c2oc1=O
inactive: NCI-H23 lung 26.7% | NCI-H226 lung 56% | NCI-H322M lung 54.5% | NCI-H460 lung 11.1% | HOP-92 NSCLC 33.5% | A549/ATCC NSCLC 26.3% | 786-0 renal 21.5% | COLO 205 colon 12.6%
active: NCI-H522 lung -46.5%

CN[C@@H](CCCNC(N)=NC/C=C(/C)CCC=C(C)C)C(=O)N(C)[C@@H](CCCNC(N)=NCC=C(C)C)C(=O)N[C@H](C)[C@H](OS(=O)(=O)O)c1ccc(OS(=O)(=O)O)c(COS(=O)(=O)O)c1
inactive: NCI-H23 lung 99.9% | NCI-H226 lung 89.1% | NCI-H322M lung 102% | NCI-H460 lung 110% | HOP-92 NSCLC 100% | NCI-H522 lung 83.9% | A549/ATCC NSCLC 89.7% | 786-0 renal 97.1% | COLO 205 colon 108%

CC[C@@]1(O)C(=O)OCc2c1cc1n(c2=O)Cc2c-1nc1ccccc1c2/C=N/OC(C)(C)C
inactive: NCI-H322M lung 12.4%
active: NCI-H23 lung -4.17% | NCI-H226 lung -78.7% | NCI-H460 lung 1.16% | HOP-92 NSCLC -11.8% | NCI-H522 lung -47.8% | A549/ATCC NSCLC -11% | 786-0 renal 2.49% | COLO 205 colon -26.9%

CCc1cccc(C)c1NC(=O)c1sc2nc3c(cc2c1N)CCCCC3
inactive: NCI-H23 lung 45.3% | NCI-H226 lung 50.7% | NCI-H322M lung 41.4% | NCI-H460 lung 13.3% | HOP-92 NSCLC 72.2% | A549/ATCC NSCLC 32.9% | 786-0 renal 44.8%
active: NCI-H522 lung -9.98% | COLO 205 colon 7.73%

C=C1C(=O)O[C@H]2[C@H]1CC/C(COC(=O)c1ccc(Cl)nc1)=C\CC[C@@]1(C)O[C@@H]21
inactive: NCI-H23 lung 47.5% | NCI-H322M lung 68.4% | NCI-H460 lung 56.1% | A549/ATCC NSCLC 39.7%
active: NCI-H226 lung -9.06% | HOP-92 NSCLC -40.1% | NCI-H522 lung -83.7% | 786-0 renal 9.88% | COLO 205 colon -73.3%

C=C1C(=O)O[C@H]2[C@H]1CC/C(CNC(=O)/C1=C/CC[C@@]3(C)O[C@H]3[C@H]3OC(=O)C(=C)[C@@H]3CC1)=C\CC[C@@]1(C)O[C@@H]21
inactive: NCI-H23 lung 99.6% | NCI-H226 lung 92.4% | NCI-H322M lung 96% | NCI-H460 lung 104% | HOP-92 NSCLC 84.5% | A549/ATCC NSCLC 91% | 786-0 renal 93.1% | COLO 205 colon 71.8%
active: NCI-H522 lung -28.3%

COc1cc(NS(=O)(=O)c2ccc(N)cc2)ncn1
inactive: NCI-H23 lung 101% | NCI-H226 lung 112% | NCI-H322M lung 104% | NCI-H460 lung 110% | HOP-92 NSCLC 105% | NCI-H522 lung 114% | A549/ATCC NSCLC 102% | 786-0 renal 99.1% | COLO 205 colon 113%

Nc1nccc2c1ccn2-c1cccc(NC(=O)c2ccc(N3CCOCC3)c(C(F)(F)F)c2)c1
active: NCI-H460 lung 1.28% | HOP-92 NSCLC -6.29% | NCI-H522 lung -43% | 786-0 renal -38.9% | COLO 205 colon -38.6%
inactive: NCI-H23 lung 16.4% | NCI-H226 lung 35.8% | NCI-H322M lung 35.3% | A549/ATCC NSCLC 10.8%

OCCOCC(F)(F)F
inactive: NCI-H23 lung 104% | NCI-H226 lung 105% | NCI-H322M lung 97.8% | NCI-H460 lung 108% | HOP-92 NSCLC 94.9% | NCI-H522 lung 110% | A549/ATCC NSCLC 113% | 786-0 renal 113% | COLO 205 colon 112%

FC(F)(F)c1cccc([Si](F)(c2cccc(C(F)(F)F)c2)c2cccc(C(F)(F)F)c2)c1
inactive: NCI-H23 lung 43.4% | NCI-H226 lung 70.3% | NCI-H322M lung 91% | NCI-H460 lung 73.9% | HOP-92 NSCLC 16.1% | NCI-H522 lung 53.2% | A549/ATCC NSCLC 78.1% | 786-0 renal 50.5% | COLO 205 colon 102%

CN(C)c1ccc2cc(-c3nc4ccccc4s3)c(N)nc2c1
inactive: NCI-H23 lung 50.8% | NCI-H226 lung 119% | NCI-H322M lung 49.8% | NCI-H460 lung 19.6% | HOP-92 NSCLC 85.1% | NCI-H522 lung 17% | A549/ATCC NSCLC 28.3% | 786-0 renal 35.3% | COLO 205 colon 84.1%

COc1cc2c(/C=C3/C(=O)Nc4ccc(O)cc43)c(Cl)n(Cc3cc(OC)c(OC)c(OC)c3)c2cc1C
active: NCI-H460 lung 4.32% | HOP-92 NSCLC -5.18% | NCI-H522 lung 0.662% | COLO 205 colon 4.15%
inactive: NCI-H23 lung 41.9% | NCI-H226 lung 65.5% | NCI-H322M lung 48.8% | A549/ATCC NSCLC 16.3% | 786-0 renal 15.8%

COc1ccc(NC(=O)Nc2ccc(-c3ccc(OC)c(OC)c3)nc2C)cc1
inactive: NCI-H23 lung 67.4% | NCI-H226 lung 58% | HOP-62 NSCLC 56.5% | NCI-H460 lung 17.6% | HOP-92 NSCLC 73.4% | NCI-H522 lung 49.9% | A549/ATCC NSCLC 57% | 786-0 renal 11.1% | COLO 205 colon 91.9%

O=S1(=O)N(CCNc2nccc(-c3c(-c4cccc(O)c4)nc4sccn34)n2)CCN1Cc1ccccc1
inactive: NCI-H23 lung 84.1% | NCI-H226 lung 71.2% | HOP-62 NSCLC 143% | NCI-H460 lung 42% | HOP-92 NSCLC 119% | NCI-H522 lung 52.1% | A549/ATCC NSCLC 65.2% | 786-0 renal 78.3% | COLO 205 colon 46.4%

COc1ccccc1S(=O)(=O)Nc1ccc2c3c(cc(-c4ccoc4)nc13)C(=O)N2C
inactive: NCI-H23 lung 81.2% | NCI-H226 lung 82.7% | HOP-62 NSCLC 52.6% | NCI-H460 lung 70.9% | HOP-92 NSCLC 45.3% | NCI-H522 lung 46.3% | A549/ATCC NSCLC 66.2% | 786-0 renal 53.6% | COLO 205 colon 44.7%

CCCCOc1nc2ccc(Cl)cc2cc1/C=C/C(=O)/C=C/c1ccc(OC)cc1
inactive: NCI-H23 lung 95.9% | NCI-H226 lung 99.6% | HOP-62 NSCLC 110% | NCI-H460 lung 98.4% | NCI-H522 lung 77.5% | A549/ATCC NSCLC 92.1% | 786-0 renal 110% | COLO 205 colon 93.1%

CCCc1nn2c(CCC(=O)c3nc4ccc([N+](=O)[O-])cc4[nH]3)nnc2s1
inactive: NCI-H23 lung 94.4% | NCI-H226 lung 102% | HOP-62 NSCLC 106% | NCI-H460 lung 104% | NCI-H522 lung 104% | A549/ATCC NSCLC 99.9% | 786-0 renal 108% | COLO 205 colon 112%

Cn1cnc([N+](=O)[O-])c1N1c2ccncc2Sc2ccncc21
inactive: NCI-H23 lung 91.2% | NCI-H226 lung 82.1% | HOP-62 NSCLC 93.3% | NCI-H460 lung 106% | HOP-92 NSCLC 77.1% | NCI-H522 lung 72.5% | A549/ATCC NSCLC 104% | 786-0 renal 110% | COLO 205 colon 89.6%

CSc1ccc(C(=O)C[n+]2cccc(C)c2)cc1
inactive: NCI-H23 lung 102% | NCI-H226 lung 94.3% | HOP-62 NSCLC 107% | NCI-H460 lung 109% | HOP-92 NSCLC 105% | NCI-H522 lung 110% | A549/ATCC NSCLC 105% | 786-0 renal 100% | COLO 205 colon 109%

CCOc1ccccc1C(=O)N1CCN(c2cc(Cl)cc(Cl)c2)CC1
active: NCI-H460 lung 5.68% | NCI-H522 lung -6.41% | COLO 205 colon -65.9%
inactive: NCI-H23 lung 24.3% | NCI-H226 lung 65.6% | HOP-62 NSCLC 27.1% | HOP-92 NSCLC 18.2% | A549/ATCC NSCLC 19.3% | 786-0 renal 14.5%

CCCCOc1c(N)cc(Cl)cc1C(=O)OCCN(CC)CC
inactive: NCI-H23 lung 104% | NCI-H226 lung 94.1% | HOP-62 NSCLC 91.8% | NCI-H460 lung 108% | HOP-92 NSCLC 89.6% | NCI-H522 lung 53.1% | A549/ATCC NSCLC 86.5% | 786-0 renal 92.8% | COLO 205 colon 115%

Cc1c(F)cccc1NC(=O)c1sc2nc3c(cc2c1N)CCCCC3
inactive: NCI-H23 lung 79.6% | NCI-H226 lung 56.8% | HOP-62 NSCLC 50.3% | NCI-H460 lung 56.7% | HOP-92 NSCLC 70.5% | NCI-H522 lung 20% | A549/ATCC NSCLC 73.9% | 786-0 renal 75.7% | COLO 205 colon 74.2%
